Data taken from ChEMBL document CHEMBL3988442, “University of Dundee, Small-Polar-MMV Screening Library” (2021).
For some assays here: Measured potencies and affinities stand elsewhere.

Assays:
Design in all cases: scale not given: direction of the effect not stated beside the values
[1] = target: Protein translocase subunit SecA (Escherichia coli (strain K12)) (UniProt P10408); assay: Assay to Identify E. coli SecA ATPase Inhibitors; assay type: functional; conditions: 30 µM
[2] = target: T1, Ubiquitin-activating enzyme e1, putative (Leishmania donovani (strain BPK282A1)) (UniProt E9BSI1); assay: Leishmania donovani Ubiquitin Activating Enzyme (LdE1); assay type: functional; conditions: 30 µM
T1 sequence (whole entry): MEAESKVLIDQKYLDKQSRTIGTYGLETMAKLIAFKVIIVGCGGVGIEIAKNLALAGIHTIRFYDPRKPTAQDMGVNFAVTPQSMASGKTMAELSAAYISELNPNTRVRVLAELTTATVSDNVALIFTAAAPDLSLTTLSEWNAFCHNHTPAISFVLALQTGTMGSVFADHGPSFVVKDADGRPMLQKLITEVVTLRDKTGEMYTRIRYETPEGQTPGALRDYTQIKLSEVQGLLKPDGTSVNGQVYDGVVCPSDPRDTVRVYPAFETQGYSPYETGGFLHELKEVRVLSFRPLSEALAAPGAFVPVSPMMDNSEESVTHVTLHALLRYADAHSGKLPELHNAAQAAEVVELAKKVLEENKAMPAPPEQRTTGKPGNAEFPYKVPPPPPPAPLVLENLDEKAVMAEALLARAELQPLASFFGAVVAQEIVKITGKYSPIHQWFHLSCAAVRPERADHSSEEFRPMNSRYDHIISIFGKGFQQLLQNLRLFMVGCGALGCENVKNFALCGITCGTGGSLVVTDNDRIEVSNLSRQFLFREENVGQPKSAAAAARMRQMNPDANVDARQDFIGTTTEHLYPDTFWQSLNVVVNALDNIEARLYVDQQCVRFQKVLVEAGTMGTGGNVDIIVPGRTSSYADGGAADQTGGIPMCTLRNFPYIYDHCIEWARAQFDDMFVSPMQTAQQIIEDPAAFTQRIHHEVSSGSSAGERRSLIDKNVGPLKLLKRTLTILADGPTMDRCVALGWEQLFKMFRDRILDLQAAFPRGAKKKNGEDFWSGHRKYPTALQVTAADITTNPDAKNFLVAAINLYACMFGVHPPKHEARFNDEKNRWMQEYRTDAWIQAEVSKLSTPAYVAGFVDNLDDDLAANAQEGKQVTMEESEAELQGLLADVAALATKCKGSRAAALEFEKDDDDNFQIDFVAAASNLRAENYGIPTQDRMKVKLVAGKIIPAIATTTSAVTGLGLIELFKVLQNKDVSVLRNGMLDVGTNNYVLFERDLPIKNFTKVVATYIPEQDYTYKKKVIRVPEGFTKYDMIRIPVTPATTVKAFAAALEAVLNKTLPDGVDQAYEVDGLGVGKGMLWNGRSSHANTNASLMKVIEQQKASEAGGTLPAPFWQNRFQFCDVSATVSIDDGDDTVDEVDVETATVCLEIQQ

[3] = target: AMP-activated protein kinase, AMPK (Homo sapiens) (UniProt P54646+O43741+P54619+Q9UGJ0+Q9Y478+Q13131+Q9UGI9); assay: AMP-dependent Kinase enzyme assay. An in vitro enzyme assay that detects ADP turnover that is directly proportional to AMPK activity. This uses naive AMPK that is activated during the assay with MK-8722; assay type: functional; conditions: 30 µM
[4] = target: Sialic acid-binding Ig-like lectin 9 (Homo sapiens) (UniProt Q9Y336); assay: Hs-Siglec9 ALPHAscreen SOP 20170721; conditions: 10 µM
Chain of Sialic acid-binding Ig-like lectin 9 (Homo sapiens) (Q9Y336 whole entry): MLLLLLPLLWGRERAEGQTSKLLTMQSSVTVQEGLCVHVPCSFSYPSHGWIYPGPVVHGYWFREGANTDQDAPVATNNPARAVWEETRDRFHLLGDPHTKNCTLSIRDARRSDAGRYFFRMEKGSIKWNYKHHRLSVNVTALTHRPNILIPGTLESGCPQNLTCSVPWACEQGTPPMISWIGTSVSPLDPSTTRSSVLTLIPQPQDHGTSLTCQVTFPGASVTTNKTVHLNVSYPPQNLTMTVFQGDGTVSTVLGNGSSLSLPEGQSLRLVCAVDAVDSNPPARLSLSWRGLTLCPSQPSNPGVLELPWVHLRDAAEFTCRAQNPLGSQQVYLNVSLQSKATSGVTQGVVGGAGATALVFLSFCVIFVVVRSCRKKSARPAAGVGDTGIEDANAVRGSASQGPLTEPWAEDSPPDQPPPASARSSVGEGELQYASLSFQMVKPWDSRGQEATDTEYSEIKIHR

Trypanosoma cruzi = assay: Trypanosoma cruzi phosphomannomutase and mannose-1-phosphate guanylyltransferase assay; assay type: functional; conditions: 10 µM
[5] = target: T2, Arginase-2, mitochondrial (Homo sapiens) (UniProt P78540); assay: in vitro enzyme assay to detect the production of urea directly proportional to the activity of Arginase II; assay type: functional; conditions: 33.3 µM; note: in the data most compounds retested in dose-response had high values
T2 sequence (whole entry): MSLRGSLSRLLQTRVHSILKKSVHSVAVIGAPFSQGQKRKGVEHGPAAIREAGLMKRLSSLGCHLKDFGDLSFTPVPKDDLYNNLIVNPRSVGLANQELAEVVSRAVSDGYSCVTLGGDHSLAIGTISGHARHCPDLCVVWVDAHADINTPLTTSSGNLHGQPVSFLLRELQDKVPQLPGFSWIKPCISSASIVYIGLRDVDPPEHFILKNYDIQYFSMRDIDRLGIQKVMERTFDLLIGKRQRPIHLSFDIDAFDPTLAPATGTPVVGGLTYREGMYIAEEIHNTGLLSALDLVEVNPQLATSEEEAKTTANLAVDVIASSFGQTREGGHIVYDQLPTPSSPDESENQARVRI

[6] = target: T3, Proteasome subunit beta (Trypanosoma cruzi) (UniProt O96673); assay: Trypanosoma cruzi proteasome chymotrypsin-like activity (TcProtChymo) assay.; note: in the data most compounds retested in dose-response had high values; assay type: functional; conditions: 9.37 µM
T3 sequence (whole entry): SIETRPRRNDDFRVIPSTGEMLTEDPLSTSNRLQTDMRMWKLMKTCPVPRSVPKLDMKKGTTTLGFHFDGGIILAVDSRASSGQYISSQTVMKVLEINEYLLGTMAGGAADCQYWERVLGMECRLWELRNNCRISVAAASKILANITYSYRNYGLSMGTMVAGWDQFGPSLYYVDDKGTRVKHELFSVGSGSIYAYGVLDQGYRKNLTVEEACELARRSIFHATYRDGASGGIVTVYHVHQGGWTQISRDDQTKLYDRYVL

Homo sapiens = species on record: Homo sapiens; assay: To identify inhibition of the IFN signalling (Jak-Stat) pathway via expression of an eGFP reporter gene under the control of an IFN-stimulated response element (ISRE) containing MxA promoter.; assay type: functional; conditions: 30 µM
[7] = target: T4, Tyrosyl-tRNA synthetase, putative (Trypanosoma cruzi (strain CL Brener)) (UniProt Q4DSP6); assay: Trypanosoma cruzi tyrosyl tRNA synthetase (TcYRS) _High Tyrosine SOP; assay type: functional; conditions: 30 µM; note: in the data most compounds retested in dose-response had high values
T4 sequence (whole entry): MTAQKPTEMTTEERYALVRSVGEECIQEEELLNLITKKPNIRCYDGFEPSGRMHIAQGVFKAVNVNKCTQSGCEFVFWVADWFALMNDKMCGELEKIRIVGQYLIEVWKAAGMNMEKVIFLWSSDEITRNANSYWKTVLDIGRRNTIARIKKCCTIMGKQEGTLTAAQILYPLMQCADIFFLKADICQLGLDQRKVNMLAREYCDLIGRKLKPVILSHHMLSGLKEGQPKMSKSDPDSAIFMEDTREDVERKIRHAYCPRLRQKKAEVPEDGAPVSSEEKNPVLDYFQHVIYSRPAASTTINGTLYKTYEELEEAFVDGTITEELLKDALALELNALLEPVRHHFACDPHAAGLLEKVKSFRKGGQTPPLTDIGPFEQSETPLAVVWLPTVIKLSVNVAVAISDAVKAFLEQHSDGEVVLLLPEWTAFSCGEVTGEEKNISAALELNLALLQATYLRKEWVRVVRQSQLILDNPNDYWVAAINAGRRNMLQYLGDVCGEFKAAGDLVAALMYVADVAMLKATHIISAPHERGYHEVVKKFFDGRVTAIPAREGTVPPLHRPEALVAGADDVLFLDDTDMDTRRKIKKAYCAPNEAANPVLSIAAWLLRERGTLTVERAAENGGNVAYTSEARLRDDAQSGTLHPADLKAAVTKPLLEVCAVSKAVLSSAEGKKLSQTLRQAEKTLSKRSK

[8] = target: T4, Tyrosyl-tRNA synthetase, putative (Trypanosoma cruzi (strain CL Brener)); assay: Trypanosoma cruzi tyrosyl tRNA synthetase (TcYRS) SOP; assay type: functional; conditions: 30 µM
[9] = target: Chromo domain-containing protein 1 (Saccharomyces cerevisiae (strain ATCC 204508 / S288c) (Baker's yeast)) (UniProt P32657); assay: ScCHD-1 Enzyme Inhibition Assay; assay type: functional; conditions: 30 µM; note: in the data most compounds retested in dose-response had high values
Chain of Chromo domain-containing protein 1 (Saccharomyces cerevisiae (strain ATCC 204508 / S288c) (Baker's yeast)) (P32657 whole entry, the tested form may be a part): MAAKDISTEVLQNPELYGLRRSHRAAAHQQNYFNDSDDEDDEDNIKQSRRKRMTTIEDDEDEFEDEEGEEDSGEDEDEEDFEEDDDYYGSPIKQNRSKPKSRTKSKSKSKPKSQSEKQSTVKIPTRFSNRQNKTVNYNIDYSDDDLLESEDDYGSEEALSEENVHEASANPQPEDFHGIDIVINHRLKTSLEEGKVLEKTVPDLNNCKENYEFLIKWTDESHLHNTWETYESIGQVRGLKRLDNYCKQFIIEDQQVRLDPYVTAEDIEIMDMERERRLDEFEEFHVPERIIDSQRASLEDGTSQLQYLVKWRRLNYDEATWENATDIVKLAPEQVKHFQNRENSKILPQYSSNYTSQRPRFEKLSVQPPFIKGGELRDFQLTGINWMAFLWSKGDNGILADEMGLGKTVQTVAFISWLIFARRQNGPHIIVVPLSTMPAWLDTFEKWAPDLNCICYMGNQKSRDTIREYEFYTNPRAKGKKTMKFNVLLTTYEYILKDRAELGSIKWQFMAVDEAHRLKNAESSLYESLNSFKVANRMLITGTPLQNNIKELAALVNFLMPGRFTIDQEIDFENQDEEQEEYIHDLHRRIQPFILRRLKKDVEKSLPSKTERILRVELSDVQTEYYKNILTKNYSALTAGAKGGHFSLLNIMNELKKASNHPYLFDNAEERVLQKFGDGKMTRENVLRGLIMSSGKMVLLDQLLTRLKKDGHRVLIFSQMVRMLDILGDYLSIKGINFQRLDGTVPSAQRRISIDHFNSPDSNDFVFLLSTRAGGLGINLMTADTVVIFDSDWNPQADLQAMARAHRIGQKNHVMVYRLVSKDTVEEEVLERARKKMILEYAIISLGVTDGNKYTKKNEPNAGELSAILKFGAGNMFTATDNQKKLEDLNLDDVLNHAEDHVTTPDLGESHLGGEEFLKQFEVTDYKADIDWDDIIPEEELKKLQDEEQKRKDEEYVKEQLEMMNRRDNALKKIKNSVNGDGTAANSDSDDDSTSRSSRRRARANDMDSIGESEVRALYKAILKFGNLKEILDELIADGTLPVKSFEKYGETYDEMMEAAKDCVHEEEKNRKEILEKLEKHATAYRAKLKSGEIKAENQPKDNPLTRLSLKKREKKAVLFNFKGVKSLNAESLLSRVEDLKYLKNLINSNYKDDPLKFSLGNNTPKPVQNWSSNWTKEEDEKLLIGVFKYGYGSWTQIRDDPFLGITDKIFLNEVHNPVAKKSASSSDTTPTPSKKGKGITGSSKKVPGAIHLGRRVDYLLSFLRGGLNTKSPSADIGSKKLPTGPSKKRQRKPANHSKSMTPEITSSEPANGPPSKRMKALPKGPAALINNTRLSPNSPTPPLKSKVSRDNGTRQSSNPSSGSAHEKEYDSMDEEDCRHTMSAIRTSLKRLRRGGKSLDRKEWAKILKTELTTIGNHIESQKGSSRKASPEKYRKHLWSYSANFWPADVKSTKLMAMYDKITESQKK

Chain of Protein translocase subunit SecA (Escherichia coli (strain K12)) (P10408 whole entry): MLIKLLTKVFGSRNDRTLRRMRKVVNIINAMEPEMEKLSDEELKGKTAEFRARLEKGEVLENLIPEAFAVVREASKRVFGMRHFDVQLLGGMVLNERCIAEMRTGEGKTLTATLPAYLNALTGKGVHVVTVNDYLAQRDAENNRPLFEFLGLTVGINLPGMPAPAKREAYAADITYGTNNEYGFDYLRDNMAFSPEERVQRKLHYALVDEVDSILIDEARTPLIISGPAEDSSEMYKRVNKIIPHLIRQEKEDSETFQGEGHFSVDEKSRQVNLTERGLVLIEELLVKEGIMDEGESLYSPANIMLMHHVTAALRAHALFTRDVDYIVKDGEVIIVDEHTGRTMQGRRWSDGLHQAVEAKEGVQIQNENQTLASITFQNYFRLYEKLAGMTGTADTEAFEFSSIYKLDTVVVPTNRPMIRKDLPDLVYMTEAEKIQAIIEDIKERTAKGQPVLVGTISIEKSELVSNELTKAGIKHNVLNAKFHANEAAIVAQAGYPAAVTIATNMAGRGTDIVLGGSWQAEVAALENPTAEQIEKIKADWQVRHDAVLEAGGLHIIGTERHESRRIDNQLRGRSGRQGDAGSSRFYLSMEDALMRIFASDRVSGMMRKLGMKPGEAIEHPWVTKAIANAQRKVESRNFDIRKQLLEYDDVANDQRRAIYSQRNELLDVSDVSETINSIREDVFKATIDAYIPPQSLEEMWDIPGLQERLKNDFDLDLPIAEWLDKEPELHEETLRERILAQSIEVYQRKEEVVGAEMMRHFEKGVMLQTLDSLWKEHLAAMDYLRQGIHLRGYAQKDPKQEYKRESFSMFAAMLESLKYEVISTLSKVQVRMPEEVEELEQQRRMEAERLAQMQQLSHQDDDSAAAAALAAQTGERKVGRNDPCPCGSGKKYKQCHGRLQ

Row | SMILES | Percent Effect [1] [%] | Percent Effect [2] [%] | Percent Effect [3] [%] | Percent Effect [4] [%] | Percent Effect (Trypanosoma cruzi) [%] | Percent Effect [5] [%] | Percent Effect [6] [%] | Percent Effect (Homo sapiens) [%] | Percent Effect [7] [%] | Percent Effect [8] [%] | Percent Effect [9] [%]
1 | CCNC(=O)c1ccc2c(c1)nc1n2CCN(Cc2ccco2)C1 | -1.58 | 2.63 | 10.5 | 1.2 | -0.0974 | -4.73 | 13.7 | 8.32 | 0 | 0 | -5.62
2 | CCc1ccc(NS(=O)(=O)CC2=NC(=O)n3cccc3C2=O)cc1 | 1.25 | -17.3 | 11.5 | 5.52 | -0.786 | -7.57 | 6.1 | 0.554 | -8.47 | -12.8 | 3.49
3 | CCc1ccc(CN(CCCn2ccnc2)Cc2ccc(C)s2)o1 | -8.95 | 1.35 | 1.91 | 2.18 | -0.79 | -3.94 | 9.36 | 38.5 | 0 | -6.49 | -8.71
4 | CC(=O)N1CC(=O)N(c2ccccc2)CC12CCN(Cc1cccs1)C2 (configuration not stated) | -0.462 | 16 | -5.96 | 8.98 | 2.51 | -36.4 | 7.69 | -11.1 | 5.21 | 27.5 | -7.74
5 | Cc1cccc(CN(Cc2ccc(C)o2)C2CC(C)(C)NC(C)(C)C2)n1 | -4.93 | 9.46 | 9.39 | -2.48 | -6.13 | -3.48 | 10.8 | 1.42 | 3.23 | 3.9 | -0.669
6 | CC(NC(=O)NCCCn1cncn1)c1ccc2c(c1)OCCO2 (configuration not stated) | -1.3 | 18.9 | -2.43 | 0.133 | -3.81 | -1.66 | 14.2 | 6.17 | 2.97 | 15.8 | -2.48
7 | CCc1n[nH]c(C2CN(CCc3ccncc3)CCO2)n1 (configuration not stated) | -6.01 | 3.8 | 7.99 | 7.24 | 0.103 | 0.215 | 1.72 | 14 | 1.04 | 7.59 | -9.31
8 | Cc1nc(N2CCCC2)nc2c1CCN(Cc1ccco1)CC2 | -1.94 | 10.7 | 8.01 | 0.178 | 0 | -45.3 | 20.7 | -2.8 | 3.12 | 12.5 | -9.82
9 | CCn1c(CN2CCN(CC(N)=O)CC2)nc2c(F)cccc21 | -3.22 | 5.26 | 7.34 | 6.21 | 8.84 | -2.3 | 1.34 | -11.4 | 7.35 | 9.76 | -5.52
10 | CCc1nc(C2CCCN2CC(=O)Nc2nncs2)no1 (configuration not stated) | -3.67 | 5.2 | -3.54 | 12.8 | 3.37 | -3.2 | 2.53 | 12.1 | 10.7 | 21.9 | -9.06
11 | CC(O)CN1CCN(C(=O)c2cccn2Cc2ccncc2)CC1 (configuration not stated) | -5.17 | 10.1 | 0.216 | 10.1 | 2.74 | 2.66 | -2.38 | 3.13 | 0.493 | 13.9 | -8.49
12 | O=C1CC2(CCN(CC3CC3)C2)CN1c1cccc(F)c1 (configuration not stated) | -0.129 | 10.8 | -7.34 | 0.348 | -3.81 | 1.24 | 4.38 | -6.1 | 3.23 | 11.1 | -0.923
13 | c1cnn(CC2CN(c3ncnc4ccsc34)CCO2)c1 (configuration not stated) | -5.02 | 2.7 | 14.2 | -3.02 | -4.69 | 0.833 | 19.5 | 69.8 | 4.95 | 11 | 0.323
14 | Cc1nc(N2CCOCC2)nc2c1CCN(Cc1cccnc1)CC2 | -2.77 | 0 | 0.954 | 7.94 | -3.28 | -56.8 | 3.08 | -25.6 | 7.29 | -2.5 | -17.8
15 | NC(=O)C1CN(C(=O)Nc2cc(Cl)cc(Cl)c2)CCO1 (configuration not stated) | -2.58 | 0 | 0.0499 | 4.99 | 4.17 | -3.19 | 12.1 | 22.7 | 4.17 | 11.1 | 2.8
16 | CCN1CCC(CNC(=O)NCc2cc(-c3ccc(C)cc3)no2)C1 (configuration not stated) | 0.151 | 0 | -6.65 | 3.46 | 3.44 | -3.14 | 12.2 | 5.69 | 10.9 | 25.6 | -5.52
17 | CC(C)(C)c1ccn(C2(C(=O)O)CCN(c3nccc(N)n3)CC2)n1 | -4.48 | -6.94 | 0.972 | 0.435 | -2.23 | -0.442 | 10.7 | 0.112 | 3.16 | -5.13 | 6.06
18 | COc1ccc(CS(=O)(=O)CC(=O)NCC2CC2)cc1F | -1.25 | 10.5 | 6.04 | -2.71 | 1.66 | 5.92 | 15.6 | 8.09 | 6.38 | 18.2 | -4.08
19 | CCN1CCN(C2CCN(Cc3nc(-c4ccoc4)no3)CC2)C1=O | -8.04 | 2.6 | 7.03 | -5.89 | -5.24 | 1.07 | 0.676 | 23.7 | 1.94 | 0 | -2.83
20 | COC(=O)CCC(=O)N1CCC2(CN(Cc3cccc(F)c3)C2)C1 | -1.57 | 0 | 35.4 | 0.909 | 1.54 | -52.5 | 1.71 | -9.09 | -2.08 | -2.5 | -1.45
21 | c1cc(CN2CCN(Cc3cscn3)CC2)cs1 | -1.31 | 10.4 | 3.68 | -2.63 | -2.25 | 4 | 2.67 | 29.1 | 2.86 | 2.35 | -6.18
22 | O=C(c1ccc2c(c1)OCO2)N1CCCC(n2cccn2)C1 (configuration not stated) | -1.59 | 10.8 | -7.46 | -3.52 | 7.64 | -4.01 | 3.24 | 27.9 | 8.37 | 11.1 | -7.12
